Screening data deposited in PubChem BioAssay by National Center for Advancing Translational Sciences (NCATS).
Rows were chosen to be rich in hits. Some 3.6% of all compounds tested hit in one or more screens of this group.
A549 tox – Nrf2 qHTS screen for inhibitors: counterscreen for cytotoxicity | 0.16% of 390,000 active | A549 ARE-Fluc cells, CellTiter-Fluor viability, 18-24 h | Potency, µM (highest dose often 46 µM), for the others: at the highest dose activity change, negative = cytotoxicity, usual class: inhibitors; further: on the % scale 0 is the no-effect control and ±100 the full control effect
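A549 ARE-Fluc cells in 5% FBS OPTI-MEM, 5000 cells/well, rested 2 h then exposed to compounds in concentration-response for 18-24 h at 37 °C. Viability by CellTiter-Fluor fluorescence (Ex 405/Em 525) after 30 min; luciferase luminescence (BugLite, 15 min, RT) read afterwards.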
HepG2 tox – qHTS for Inhibitors of TGF-b: Cytotox Counterscreen; 0.76% of 410,000 active; HepG2 CAGA-GFP viability, ATP luminescence, 18 h; Potency, µM (top dose mostly 46.1 µM), without a hit: at the highest dose activity change, negative = cytotoxicity, usual class: cytotoxic
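HepG2 CAGA-GFP cells (1000/well, DMEM with 1% FBS) received compound, then TGF-beta at 500 pg/mL final, and were incubated 18 hours at 37 degrees C. Viability was read by CellTiter-Glo luminescence. Media-only wells were set as complete cell-killing and DMSO as no toxicity.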
Nrf2 activator – qHTS of Nrf2 Activators; AREc32 ARE-luciferase reporter (MCF7-derived line), luminescence, 24 h; Potency, µM (doses to about 46.1 µM), for inactives: at the top dose activation, hits mostly activators; 0.31% of 410,000 active; further: % of control where 0% means no effect; nearly all actives have a fitted effect of over 65% in size
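ARE-driven firefly luciferase activity in AREc32 cells measured after a 24 hr compound exposure at 37 deg C, using Steady-Glo reagent and a 30 min room-temperature hold.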
TGFb inhibitor – qHTS for Inhibitors of TGF-b; HepG2 CAGA-GFP TGF-b/SMAD3 reporter, GFP fluorescence, 18 h; TGF-beta stimulated, 500 pg/mL final; 1.2% of 410,000 active; Potency, µM (highest dose often 46.1 µM), for the others: at the top dose activity, negative = inhibition, hits mostly inhibitors; AID 588855, 2011; further: on the % scale 0 is the no-effect control and ±100 the full control effect; nearly all actives have a fitted effect of over 65% in size
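GFP signal (ex488/em500-530) from TGF-beta-stimulated HEPG2 CAGA-GFP cells, 500 pg/mL final, 18 h at 37 degrees C in DMEM plus 1% FBS, normalized to unstimulated and DMSO-stimulated controls.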
Nrf2 inh – Nrf2 qHTS screen for inhibitors; A549 ARE-Fluc reporter, luciferase luminescence, 18-24 h; Potency, µM (highest dose often 46 µM), without a hit: at the highest dose activity change, negative = inhibition, hits mostly inhibitors; 2.1% of 360,000 active; AID 504444, 2011; further: on the % scale 0 is the no-effect control and ±100 the full control effect; nearly all actives have a fitted effect of over 60% in size
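Two sequential reads on A549 ARE_Fluc cells exposed to compound for 18-24 h: a CellTiter-Fluor fluorescence read for viability, then a luciferase luminescence read for Nrf2/ARE activity.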
An asterisk follows results filed as active; u = inconclusive; x = no result given; [ ] = dose if it differs, or a comment. The call rests on the fitted dose curve; in most records, active means well fitted curve in the direction sought with a large enough effect; inconclusive means small, poorly fitted or top-dose-only effect, or another doubt; inactive means no such curve, though single readings can be large; an effect the other way counts as inactive or inconclusive. Potency means the concentration at half of the fitted maximal effect.

SMILES	A549 tox	HepG2 tox	Nrf2 activator	TGFb inhibitor	Nrf2 inh
COc1cc2nc(N(CCCN(C)C)C(=O)c3ccc(S(=O)(=O)N4CCc5ccccc54)cc3)sc2cc1OC	-5%	-33%	8%	-13%	4%
COc1cccc(C(=O)NCc2cn3ccccc3n2)c1	-1%	-19%	9%	0%	23µM*
Cc1ccc(N/C(N)=N/c2nc(C)cc(N3CCCCC3)n2)c(C)c1	u	-22%	0%	u	13µM*
O=C(c1ccc2nc(N3CCCCC3)sc2c1)N1CCN(Cc2ccc3c(c2)OCO3)CC1	-6%	-26%	6%	-22%	u
Cc1cccc(N2CCN(C(=O)CS(=O)(=O)c3cccc4nsnc34)CC2)c1C	7%	-10%	4%	5%	x
CCOC(=O)c1cnc2ccc(C)cc2c1NCCO	-4%	-27%	-1%	0%	-8%
CCc1cccc(NC(=O)c2ccc3c(=O)n4nc(Nc5ccccc5OC)sc4nc3c2)c1	7%	-50%	3%	u	-1%
Cc1nnc(Cc2ccco2)c2n[nH]c(C)c12	x	-17%	11µM*	-10%	x
Cc1c(CCCN)c2ccccc2n1Cc1ccccc1	-24%	16µM*	3%	u	-11%
CCS(=O)(=O)c1ncc(Cl)c(C(=O)Nc2ccc(C)cc2)n1	u	-98%	-3%	u	u
CN(C)S(=O)(=O)c1ccc(C(=O)NCCN2C(=O)S/C(=C\c3cccnc3)C2=O)cc1	-1%	-42%	15%	10%	18%
Cc1cccn2c(=O)c3cc(C(=O)NCCN4CCOCC4)c(=N)n(Cc4ccc(F)cc4)c3nc12	u	-13%	-1%	0%	16µM*
COC(=O)c1sc2cccc(F)c2c1S(=O)(=O)NC(C)c1ccccc1 (stereo unspecified)	-2%	-1%	u	-3%	-7%
Cc1ccccc1NS(=O)(=O)c1ccc2[nH]cc(C(=O)NCCc3ccccc3)c(=O)c2c1	5%	-42%	0%	20µM*	x
CN(CCc1ccccc1)C(=O)c1ccc(NC(=O)Cc2ccc(NC(=O)C3CCN(C(=O)CCc4ccccc4)CC3)cc2)cc1	-6%	15%	1%	-9%	9.2µM*
CN(C)CCCNc1nc2cc(-c3cccc(Cl)c3)sc2c(=O)n1C	x	11µM*	7%	u	x
CC(C)Cc1cc(CN2CCC(CO)(Cc3cccc(C(F)(F)F)c3)CC2)[nH]n1	-7%	16µM*	6%	u	8%
Nc1c(N(CCC2=CCCCC2)C(=O)Cc2ccc(F)cc2)c(=O)[nH]c(=O)n1Cc1ccccc1	-11%	0%	3%	u	u
C=CCC[C@H](Cc1ccc(F)cc1)C(=O)OC[C@@H](C)NC(=O)[C@H](CC=C)CC(=O)N(CCO)Cc1ccccc1	-3%	-10%	4%	u	-17%
Cc1cc(C)n(-c2nnc(Nc3ccc(C)c(Cl)c3)c3ccccc23)n1	-13%	-21%	1%	10µM*	u
CCC(=O)N1c2ccc(S(=O)(=O)N3CCN(c4cc(C)ccc4C)CC3)cc2CC1C (stereo unspecified)	6%	4%	-1%	4%	16µM*
O=C(NCc1ccc(Cl)cc1)c1ccc(-c2ccccc2C(F)(F)F)o1	9%	-59%	-1%	16µM*	1%
C/C=C/C=C/C(=O)Nc1nccs1	-3%	-1%	9%	-10%	u
CN(C)c1nc(C=C(C#N)C#N)c(Cl)n1-c1ccc(F)cc1	u	8.9µM*	u	5µM*	-139%
Cc1ccc(C)c(S(=O)(=O)Nc2ccccc2C(=O)Nc2ccccc2N2CCOCC2)c1	-15%	-16%	0%	-24%	23µM*
SMILES	A549 tox	HepG2 tox	Nrf2 activator	TGFb inhibitor	Nrf2 inh
C=CC[C@@H](CC(=O)N[C@@H](CO)Cc1ccccc1)C(=O)N[C@H](COC(=O)[C@H](CC=C)CC(=O)OC(C)(C)C)Cc1c[nH]c2ccccc12	u	-15%	-2%	u	u
COc1ccc(CCNc2ccc(S(=O)(=O)N3CCN(C)CC3)cc2[N+](=O)[O-])cc1	-5%	-15%	0%	-15%	6%
CCc1ccc(S(=O)(=O)c2cn(C)c3cc(OC)c(OC)cc3c2=O)cc1	3%	-1%	0%	-3%	-8%
O=C(N/N=C\c1ccco1)Nc1cccc(Cl)c1	-8%	11%	5µM*	-16%	u
C[C@@H]1CN([C@H](C)CO)C(=O)CCCn2nncc2CO[C@H]1CN(C)S(=O)(=O)c1ccc(-n2cccn2)cc1	x	-14%	-1%	-1%	x
CC(C)C1C(=O)Nc2ccc(S(=O)(=O)NCc3ccc(Cl)cc3)cc21 (stereo unspecified)	2%	-29%	-1%	-9%	21µM*
COc1ccc2nc(NC(=O)CN3C(=O)NC4(CCCC4)C3=O)sc2c1	-10%	-27%	0%	-21%	9%
Cc1noc(C)c1-c1ccc2ncnc(NCc3ccc(-c4ccccc4)cc3)c2c1	-12%	x	x	x	12µM*
C[N+]1=C(/C=C/Nc2ccccc2Cl)C(C)(C)c2ccccc21	-19%	-28%	4%	u	u
CC(=O)c1ccc(N2CCN(C(C)C(=O)Nc3ccc4c(c3)OCCO4)CC2)cc1 (stereo unspecified)	6%	1%	0%	-2%	17%
COc1ccccc1NS(=O)(=O)c1cccc(C(=O)N/N=C/c2ccc3c(c2)OCCO3)c1	12%	5%	2%	5%	u
Cc1nn(-c2ccccc2)c(C)c1C(=O)OCC(=O)Nc1ccccc1F	-4%	-33%	1%	-15%	u
CCn1c(C(O)c2ccccc2)nc2ccccc21 (stereo unspecified)	-1%[1.84 µM]	1%	-1%	0%	5%
COc1cc(Cl)cc(/C=N\NC(=O)c2ccc3c(c2)OCO3)c1O	x	-27%	9%	11µM*	x
CC(C)(C)NC(=O)c1cnn(-c2ccccc2)c1NC(=O)c1ccccc1	-1%	-4%	0%	0%	2%
CCC(=O)NC(c1cccs1)c1cc(Cl)c2ccccc2c1O (stereo unspecified)	11%	1%	6%	u	2%
COC(=O)c1cc2c(=O)c3ccccc3oc2nc1C	0%	1%	7.9µM*	5%	u
CN1C(=O)c2ccccc2Sc2ccc(NC(=O)Cc3c(F)cccc3Cl)cc21	-20%	-57%	12%	10µM*	x
Cc1cccc(N(C)S(=O)(=O)c2c(C(=O)N3CCCCCC3)c(C)n(C)c2C)c1	-2%	-9%	0%	-1%	-16%
OC[C@@H]1[C@@H](c2ccccc2)C(c2ccc(F)cc2)=NN1c1ccccc1	1%	-49%	5%	10µM*	21%
Cc1ccc(C)c(NS(=O)(=O)c2ccc3c4c(cccc24)C(=O)N3)c1	-2%	-79%	-5%	u	18µM*
